Common to all, as to test: NCI-60 one-dose screen, 48 h (100 = growth as untreated, 0 = no growth, -100 = all killed)
Holding throughout (settings): 10 µM unless noted

The test system of test [1] is SR leukemia.
Test [2] concerns RPMI-8226 leukemia.
Test [3] concerns OVCAR-8 ovarian.
For test [4], the system named is OVCAR-5 ovarian.
The subject of test [5] is OVCAR-4 ovarian.
The subject of test [6] is SK-OV-3 ovarian.
Test [7] concerns IGROV1 ovarian.
The subject of test [8] is OVCAR-3 ovarian.
Test [9] relates to HS 578T breast.
Test [10] has as its system NCI/ADR-RES ovarian.
In test [11] the test system is T-47D breast.
Test [12] has as its system BT-549 breast.
Test [13] has as its system MDA-MB-435 melanoma.
Test [14] concerns SW-620 colon.
Test [15] relates to MCF7 breast.
The test system of test [16] is HCT-116 colon.
Test [17] relates to HCC-2998 colon.
In test [18] the test system is KM12 colon.

Each structure is given as a SMILES string. This is part of a sample that, as a whole, favours compounds with a hit. Of some 83,000 tested, about 20% had one in any assay.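 The test compound was applied at a single concentration to cells in 96-well plates for 48 hours, and percent growth was recorded.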 Values without a mark were called inactive. Activity calls are given as the source filed them. Rule for the calls: active = growth percent below 10; inactive = the rest.

For `CCCCCCCCCCC/C=C\C[C@H](O)C/C=C1/C(=O)C=C[C@@H]1C/C=C\CCCC(=O)OC`, the growth in test [1] was 6.46% (active); in test [2], -10.2% (active); in test [3], 7.18% (active); in [4] it was 21.9%; in test [5] it was -1.25% (active); in [6], 26.8%. Moreover, the growth in [7] was -15.9% (active); in test [8] it was -46.2% (active); in test [9] it was 18%; in test [10], 9.04% (active); in [11], -8.92% (active); in [12], -14.2% (active). Besides, the growth in test [13] is -14.5% (active); in test [14], 3.33% (active); in [15] it was 10.8%; in test [16] it was -32% (active); in [17], -46.5% (active); in test [18], -48.5% (active).
For `O=S(=O)(NCCCNc1cc(-c2cn(-c3ccccc3)nc2-c2cccc(O)c2)ccn1)c1cccc(F)c1`, the growth in [1] is 35%; in test [2], 32%; in test [3], 39.8%; in [4] it was 68.3%; in test [5], 50.2%; in test [6], 72%. Further, the growth in test [7] is 53.8%; in [8], 65.6%; in test [9], 41.7%; in [10] it was 49.3%; in test [11] it was 15.6%; in test [12], 44.7%. Moreover, the growth in test [13] is 49.3%; in test [14] it was 29.5%; in test [15], 31.2%; in test [16], 32.1%; in [17] it was 10.3%; in test [18], 28.2%.
As to `Cc1ccc2nc(-c3c(N)n[nH]c3CCCO)[nH]c(=O)c2c1`, the growth in [1] is 77.2%; in [2], 91.6%; in test [3] it was 105%; in [4] it was 110%; in test [5], 106%; in test [6], 108%. The growth in [7] is 7.26% (active); in [8] it was 115%; in [9], 103%; in test [10], 102%; in [11], 111%; in test [12] it was 104%. The growth was 110% in test [13]; 101% in [14]; 94.5% in [15]; 109% in test [16]; 111% in test [17]; 111% in test [18].
`O=C1c2ccccc2C(=O)c2c1oc1oc3c(c(=O)c21)c(=O)n(-c1ccccc1)c1ccccc31`: the growth is 11.4% in [1]; 19.6% in [2]; 48.2% in [3]; 88.7% in test [4]; 18.8% in [5]; 67.3% in test [6]. Moreover, the growth in test [7] is 71.8%; in test [8], 2.15% (active); in [9], 90.5%; in test [10], 90.3%; in [11], 4.47% (active); in test [12], 12.3%. Further, the growth in [13] is 87.8%; in test [14], 18.6%; in [15] it was 51.6%; in [16] it was 41.7%; in test [17], 42.9%; in test [18], 18.9%.
For `COc1ccc(Cn2c(SC)nc(=O)n(Cc3ccc(Cl)cc3)c2=O)cc1`, the growth in test [1] was 84.4%; in test [2], 92.8%; in test [3], 96%; in test [4] it was 92.1%; in test [5], 98%; in test [6], 106%. For the same compound, the growth was 102% in [7]; 102% in test [8]; 94% in [9]; 95.4% in test [10]; 81.8% in test [11]; 97% in [12]. For the same compound, the growth is 111% in test [13]; 103% in test [14]; 92% in test [15]; 93.9% in test [16]; 103% in test [17]; 97.5% in test [18].
Consider `O=C(CNc1ccc(Cl)cc1)Nc1ccc(-c2nc3ccccc3s2)cc1`, for which the growth in test [1] was 11.5%; in test [2] it was 46%; in [3], 66.4%; in test [4] it was 121%; in test [5] it was 23.1%; in test [6], 89.7%. Further, the growth in [7] was 34.3%; in [8], 28.9%; in [9], 84.1%; in test [10], 64.5%; in [11], 4.58% (active); in test [12], 16.7%. Besides, the growth in test [13] is 62.8%; in test [14], 22.6%; in test [15], 11.5%; in test [16], 23.3%; in test [17], -16.2% (active); in test [18], 80.7%.
Regarding `O=C(Nc1cccc(C(F)(F)F)c1)Nc1ccc(OCc2nnc(-c3ccccc3)o2)c(F)c1`, the growth in [1] was 5.85% (active); in test [2], 2.02% (active); in test [3], 38.5%; in test [4] it was 50.9%; in [5] it was 34.5%; in test [6] it was 69.1%. Further, the growth in test [7] is 45.9%; in [8] it was 15.6%; in test [9], 39.2%; in test [10], 37%; in [11] it was 21.1%; in test [12], 29.6%. In addition, the growth in [13] was 49.4%; in [14], 28.7%; in test [15] it was 24.8%; in test [16], 14.6%; in [17] it was 64.3%; in [18] it was 12.2%.
Consider `O=C(/C=C/CN1CCOCC1)Nc1cc2c(Nc3ccc(F)c(Cl)c3F)ncnc2cc1OCCOC(F)F`, for which the growth in [1] is 60.7%; in test [2] it was 17.8%; in test [3] it was 49.6%; in test [4], 49.6%; in [5] it was 54.7%; in test [6] it was 11.8%. Also, the growth in test [7] is -11.1% (active); in [8], 48.9%; in [9], 23.1%; in test [10] it was 36.2%; in test [11], 1.51% (active); in [12] it was 54.3%. For the same compound, the growth was 69.1% in test [13]; 89.7% in test [14]; 60.7% in test [15]; 49.4% in test [16]; 69.1% in test [17]; 74.1% in test [18].
Regarding `CCOC(=O)CC(C#N)(CC(=O)OCC)C(=O)OCC`, the growth in test [1] was 100%; in test [2] it was 96.1%; in test [3], 88.8%; in test [4], 99.9%; in test [5] it was 104%; in test [6], 117%. Moreover, the growth in test [7] was 118%; in test [8] it was 112%; in [9], 117%; in [10], 106%; in test [11], 105%; in test [12], 106%. Further, the growth in [13] was 94.8%; in test [14] it was 108%; in [15] it was 101%; in test [16] it was 102%; in test [17], 109%; in test [18] it was 106%.

These data come from PubChem BioAssay (NCI).
